Test [1] relates to DLD1. The experiment in a line: cell viability (CellTiter-Glo) relative to plate median (fraction of plate median); higher = more viable cells. The conditions noted are these: 5 µM; treatment time 24 h; reporter: 7TFP. In outline: (§1)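 Normalisation used webcellHTS2 in additive mode without log transformation, scaling each well's luminescence to the plate median. The luminescence was firefly luciferase or CellTiterGlo, read on a Tecan F500 from parallel plates of colorectal cancer cells stably transduced with lentiviral TCF/Wnt firefly luciferase reporters. Those cells had been given library compounds at a final 5 µM for 24 h, and two independent replicates were averaged.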
Background: Cellular ATP, detected with luciferase, serves as a proxy for viable cell number.

For test [2], the system named is HCT116. The description is as above. The conditions noted are these: 5 µM; treatment time 24 h; reporter: TCF4/Wnt. The essentials: as §1
Test [3] deals with SW480. The test is described as above. The conditions noted are these: 5 µM; treatment time 24 h; reporter: 7TFP. The essentials: as §1
For test [4], the system named is DLD1. The experiment in a line: TCF/Wnt firefly luciferase reporter signal relative to plate median (fraction of plate median); higher = higher Wnt reporter signal. The conditions noted are these: 5 µM; treatment time 24 h; reporter: 7TFP. The essentials: as §1
(In general: Reporter assays use an easily measured gene product as a stand-in for the process of interest.)

In test [5] the test system is SW480. The test is described as above. The conditions noted are these: 5 µM; treatment time 24 h; reporter: 7TFP. The essentials: as §1

± gives the standard deviation of the averaged measurements.

Turning to `CN1CCC(=C2c3ccccc3CC(=O)c3sccc32)CC1`, the results for the cell viability in test [1], in test [2] and in test [3] were 0.988 ± 0.046, 1.04 ± 0.083 and 0.988 ± 0.017, respectively. Besides, the “TCF/Wnt firefly luciferase reporter signal” value in test [4] came to 0.956 ± 0.021; in test [5], 0.934 ± 0.042.
Taken in the same sequence, the figures for `Cc1cccc(C)c1NC(=O)C1CCCCN1C` (stereo not given) were 1 ± 0.078, 0.959 ± 0.1, 0.971 ± 0.035, 1.05 ± 0.035 and 1.04 ± 0.12.
The matching figures for `CN(Cc1cc(Br)cc(Br)c1N)C1CCCCC1`: 0.975 ± 0.036, 1.04 ± 0.035, 0.905 ± 0.052, 0.8435 ± 0.0035 and 0.867 ± 0.022.
The matching figures for `C[C@H]1[C@H](C)CC[C@]2(C(=O)O)CC[C@]3(C)C(=CC[C@@H]4[C@@]5(C)CC[C@H](O)C(C)(C)[C@@H]5CC[C@]43C)[C@H]12`: 0.978 ± 0.014, 1.04 ± 0.014, 1.03 ± 0.021, 1.07 ± 0.057 and 1.06 ± 0.014.
With `Cc1cc(O)cc(=O)o1`, the cell viability in test [1] is 1.05 ± 0.064; in test [2], 1.07 ± 0.05; in test [3] it was 1.04 ± 0.028. The figures for the “TCF/Wnt firefly luciferase reporter signal” value in test [4] and in test [5] were 0.988 ± 0.1 and 1.03 ± 0.21, respectively.
`C=CC[S+]([O-])C[C@H](N)C(=O)O` (stereo not given in full): the cell viability in test [1] is 0.984 ± 0.018; in test [2], 0.903 ± 0.079; in test [3], 0.96 ± 0.016. The entries for the “TCF/Wnt firefly luciferase reporter signal” value in test [4] and in test [5] were 0.986 ± 0.091 and 1.05 ± 0.042, respectively.
The matching figures for `COC1C(OC(C)=O)C(C)OC(OC2C(Oc3cccc4c(OC(C)=O)c5c(=O)oc6ccc(C)c7c(=O)oc(c34)c5c67)OC(C)C(OC(C)=O)C2OC(C)=O)C1OC(C)=O` (stereo not given) [Chartreusin-pentaacetate]: 0.99 ± 0.028, 1.04 ± 0.14, 0.932 ± 0.03, 1.095 ± 0.0071 and 1.1 ± 0.11.
The matching figures for `CCOC(=O)c1c(C)cc(OC)cc1O`: 0.947 ± 0.033, 0.908 ± 0.03, 0.954 ± 0.066, 0.874 ± 0.021 and 1.04 ± 0.064.
The matching figures for `COC[C@H]1O[C@@H](OC2OC[C@@H]3O[C@]4(O[C@H]3[C@H]2OC(=O)C(C)C)O[C@H](C)[C@@](O)(C(C)=O)[C@@H]2OCO[C@H]24)[C@@H](OC)[C@@H](O)[C@@H]1O[C@@H]1O[C@H](C)[C@H](OC)[C@H](O[C@H]2C[C@@]3(C)OC4(C[C@@H](O)[C@H](O[C@H]5C[C@@H](O)[C@H](OC(=O)c6c(C)c(Cl)c(O)c(Cl)c6OC)[C@@H](C)O5)[C@@H](C)O4)O[C@@H]3[C@@H](C)O2)[C@H]1O` (stereo not given in full) [Avilamycin A]: 0.977 ± 0.033, 1.02 ± 0.042, 0.991 ± 0.042, 1.03 ± 0.028 and 1.03 ± 0.078.
For `N=C(N)N`, the cell viability in test [1] was 0.982 ± 0.025; in test [2], 0.95 ± 0.16; in test [3], 1.02 ± 0.014. Further, the entries for the “TCF/Wnt firefly luciferase reporter signal” value in test [4] and in test [5] were 0.924 ± 0.076 and 1.025 ± 0.0071, respectively.
Taken in the same sequence, the figures for `CCC(=O)OC1[C@@H]2CC3=C4CC(=O)O[C@@H](c5ccoc5)[C@]4(C)CCC3[C@@](C)(C2=O)[C@@H](CC(=O)OC)C1(C)C` (stereo not given in full) were 0.932 ± 0.087, 1.03 ± 0.046, 1 ± 0.027, 0.969 ± 0.012 and 0.979 ± 0.19.
Consider `Cc1coc2c1C(=O)C(=O)c1c-2ccc2c1CCCC2(C)C`, for which the cell viability amounted to 1.03 ± 0.043 in test [1], 0.999 ± 0.016 in test [2] and 1.05 ± 0.028 in test [3]. In addition, the “TCF/Wnt firefly luciferase reporter signal” value was 0.785 ± 0.064 in test [4] and 0.994 ± 0.14 in test [5].
In the case of `CCn1cc(C(=O)O)c(=O)c2cnc(N3CCCC3)nc21`, the cell viability in test [1] was determined as 0.983 ± 0.025; in test [2], 1 ± 0.029; in test [3], 0.955 ± 0.02. Further, the “TCF/Wnt firefly luciferase reporter signal” value in test [4] stood at 0.856 ± 0.055; in test [5], 0.978 ± 0.046.
The matching figures for `CC(=O)Oc1cc(-c2coc3cc(OC(C)=O)c(OC(C)=O)c(OC(C)=O)c3c2=O)cc(OC(C)=O)c1OC(C)=O`: 1 ± 0.015, 1.09 ± 0.2, 0.998 ± 0.018, 1.09 ± 0.17 and 0.95 ± 0.1.

Values taken from the supplement of paper PMC6522484.
